Measured values reported in PubChem BioAssay AID1851 (National Center for Advancing Translational Sciences (NCATS), 2009).
Screen size: about 16,000 compounds; about 2,600 (16%) were called active. Roughly 20% stayed inconclusive and do not appear here. Calls come from the whole dose curve; as a rule, active = well fitted curve in the direction sought with a large enough effect; inconclusive = small, poorly fitted or top-dose-only effect, or effect the other way; inactive = no such curve, though single readings can be large or run the other way. These entries were drawn from the full list.

Target: Cytochrome P450 2D6 (Homo sapiens) (UniProt P10635)
Assay: Cytochrome panel assay with activity outcomes
Details: recombinant CYP, pro-luciferin dealkylation, luminescence, p450-cyp2d6; series mostly up to 57.1 µM; activity, negative = inhibition: at the top concentration
% is set by controls: 0 for no effect and ±100 for the full control effect.

Chain of Cytochrome P450 2D6 (Homo sapiens) (P10635 whole entry, looked up): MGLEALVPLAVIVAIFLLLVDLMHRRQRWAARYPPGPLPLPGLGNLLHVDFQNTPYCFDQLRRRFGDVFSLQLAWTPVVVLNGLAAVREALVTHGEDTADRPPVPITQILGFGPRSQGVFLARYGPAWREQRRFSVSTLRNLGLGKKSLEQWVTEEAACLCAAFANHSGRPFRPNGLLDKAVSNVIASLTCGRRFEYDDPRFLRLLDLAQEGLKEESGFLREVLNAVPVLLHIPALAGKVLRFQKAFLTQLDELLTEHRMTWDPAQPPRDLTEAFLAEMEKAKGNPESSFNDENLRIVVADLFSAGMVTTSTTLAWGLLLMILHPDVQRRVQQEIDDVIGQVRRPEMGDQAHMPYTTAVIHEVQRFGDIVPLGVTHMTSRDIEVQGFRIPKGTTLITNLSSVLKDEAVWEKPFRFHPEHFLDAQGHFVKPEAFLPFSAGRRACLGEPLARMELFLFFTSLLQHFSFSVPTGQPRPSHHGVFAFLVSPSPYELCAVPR

activity, negative = inhibition, inactive:
COCCNC(=O)C1CC(c2cccc(OC)c2)=NO1 (configuration not stated) -0.287%
Cc1ccc(CCN2CC(C(=O)NCCN3CCOCC3)CC2=O)cc1 (configuration not stated) -2.21%
Cc1cc(/C=C(/C#N)C(=O)Nc2ccccc2)c(C)n1-c1cccnc1 3.42%
CC(=O)CCCCn1c(=O)c2c(ncn2C)n(C)c1=O 1.46% [at 25.6 µM]
C[C@H](c1ccccc1)N1C(=O)[C@H]2[C@@H]3[C@H](O)[C@H](O)CC(=O)[C@H]3CC[C@H]2C1=O 4.75% [at 11.4 µM]
CNc1oc(-c2cccs2)nc1C#N -4.23%
Nc1nc(N)c2nn(-c3ccc(C(=O)O)cc3)nc2n1 -6.74% [at 11.4 µM]
COc1ccc2c3c([nH]c2c1)[C@@H]1C[C@@H]2[C@@H](C[C@H](O)[C@H](OC)[C@H]2C(=O)O)CN1CC3 3.02% [at 25.6 µM]
Cc1ccc(N2CCN(CCC(=O)O)CC2)cc1 -9.16% [at 11.4 µM]
Cc1cc(=O)[nH]c(SCC(=O)Nc2nc3c(s2)CCCC3)n1 -1.04%
FC(F)(F)c1ccccc1-c1ccc2ncnc(N3CCOCC3)c2c1 -18.2%
COc1ccc2c(c1[N+](=O)[O-])CCC/C2=N/OC(=O)c1cccc2ccccc12 -1.88%
Cc1ccc(-n2ccnc2SCC(=O)N(CC(C)C)C2CCS(=O)(=O)C2)c(C)c1 (configuration not stated) -6.08%
Cc1cccc(N/C(=N\S(=O)(=O)c2ccccc2)C(F)(F)F)c1 4.65%
Cc1cc2c(cc1S(N)(=O)=O)S(=O)(=O)CCC2 5.14% [at 25.6 µM]
Cc1ccc(S(=O)(=O)Oc2cc(S(=O)(=O)O)cc3cc(S(=O)(=O)O)cc(N)c23)cc1 8.03% [at 11.4 µM]
COc1cc2ccc(=O)oc2cc1O -3.08% [at 25.6 µM]
CO/N=C\[C@@H](OC)[C@H](C)/C=C\CC(=O)OC 9.03% [at 11.4 µM]
O=C(Nc1ccccc1)N1CCC2(CC1)CCN(C(=O)c1cnccn1)CC2 1.86%
CN(C)CCO[C@](C)(c1ccccc1)c1ccccn1 -17.4% [at 25.6 µM]
O=C(N/N=C/c1cccc(OC2CSC2)c1)c1ccccc1O -21.8%
Cc1noc(C)c1-c1cc(Nc2ccc(F)cc2)ncn1 -3.49%
O=c1[nH]ncc2c3ccccc3n(Cc3ccccc3)c12 9.17%
COc1cccc(NC(=O)c2oc3ccccc3c2NC(=O)c2ccc3c(c2)OCO3)c1 1.82%
CC(=O)Nc1ccc(Cc2ccc3[nH]c(=O)cc(C)c3c2)cc1 2.4% [at 11.4 µM]
O=c1c2ccccc2nnn1CSc1nnc(COc2ccc(Cl)cc2)n1Cc1ccco1 -20.5%
Nc1ccc(N=Nc2ccc(-c3ccc(O)cc3)cc2)c2ccc(S(=O)(=O)O)cc12 3.2% [at 11.4 µM]
O=C1Nc2ccccc2Nc2ncccc21 15.5%
CC(C)(C)c1ccc(S(=O)(=O)/C=C\C#N)cc1 -5.04%
COCC(=O)Nc1c(I)c(C(=O)NC[C@@H](O)CO)c(I)c(C(=O)N(C)C[C@@H](O)CO)c1I -0.434% [at 25.6 µM]
CC(C)(C)c1ccc(-c2c(C#N)c(N)nc3c2CCCC3)s1 -10.7%
O=C1CCCCC(=O)c2ccccc2N1 -11.6%
Cc1cc(NC(=O)CCCC(=O)OCC(F)(F)C(F)F)cc(C)c1C(=O)O 12.6%
CC[C@](N)(C(=O)O)C(C)C 10.5% [at 11.4 µM]
O=C(O)[C@H](CCc1ccccc1)N1C(=O)c2ccccc2C1=O 15.2% [at 11.4 µM]
CCOC(=O)Nc1ccc2c(c1)N(C(=O)CCN1CCN(C)CC1)c1ccccc1S2 -21.6%
Cc1ccc(C)c(N2CCN(C(=O)C3CCN(S(=O)(=O)c4cccc5nsnc45)CC3)CC2)c1 -14.1%
O=C(NCCOC12CC3CC(CC(C3)C1)C2)c1cccc(Br)c1 -72.8%
CCCC(O)(CCC)C(=O)NN1CCCCC1 17.5%
COc1ccc(NC(=O)N2CCCC3(CCNCC3)C2)cc1 3.65%
Cc1cc(=O)[nH]c(-n2[nH]c(C)cc2=O)n1 -22.1%
COc1ccc(-c2nc3cnc(N4CCNCC4)nc3n(Cc3ccc(F)cc3)c2=O)cc1 -0.475%
COc1ccc(/C(O)=C2/C(=O)C(=O)N(CCN3CCOCC3)C2c2ccc(C)cc2)cc1 (configuration not stated) 29.8%
CCN(CC)CCN1C(=O)c2cccc3cc(N)cc(c23)C1=O -3.81% [at 11.4 µM]
O=C(Cn1nnc2ccccc21)N/N=C\C=C\c1ccccc1 4.01%
O=C(O)[C@@H]1[C@@H](C(=O)NCc2cccnc2)[C@@H]2C=C[C@@H]1O2 20.9% [at 11.4 µM]
O=C(O)c1cc2cc(Cl)ccc2oc1=O 1.09%
CC(=O)OC1COC(N2CCc3cc([N+](=O)[O-])ccc32)C(OC(C)=O)C1OC(C)=O (configuration not stated) 27%
COc1ccc(-n2c(C)n[nH]c2=O)cc1 15.3%
CCOC(=O)CCN1C(=O)[C@H]2[C@H]3[C@H](O)[C@H](O)C/C(=N/OC/C=C(\C)CCC=C(C)C)[C@@H]3CC[C@@H]2C1=O 0.883% [at 11.4 µM]
CC(=O)Nc1ccc(Nc2ncc([N+](=O)[O-])c(Nc3ccc(NC(C)=O)cc3)n2)cc1 -4.74%
CO[C@H]1COC(=O)C/C=C\[C@H](C)[C@@H](NS(=O)(=O)c2ccc(C)cc2)COC(=O)C/C=C\[C@@H]1C 3.82% [at 11.4 µM]
CC1=NN(c2ccccc2)C(=O)/C1=C\c1c(C)[nH]n(-c2ccccc2)c1=O 7.79%
CCCCCCN(CCCCCC)C(=O)Cc1c(-c2ccc(Cl)cc2)[nH]c2ccc(Cl)cc12 -9.91%
Cc1cnc(CNc2ncnc3ccc(-c4cccc(C#N)c4)cc23)cn1 -4.92%
O=C1C(C2=NC(C(=O)O)C3C(=O)N(c4ccc(Cl)cc4)C(=O)C23)=C(O)c2ccccc21 (configuration not stated) -3.63%
FC(F)(F)c1nnc(-c2ccccc2)nc1Sc1ccccc1 -29.5%
COc1ccc(N2C(=O)c3ccccc3NC2c2ccc(OC)c(CSc3ccccn3)c2)cc1 (configuration not stated) -10.2%
Cn1c(=O)oc2cc(S(=O)(=O)NCCC(=O)N3CC=C(c4ccccc4)CC3)ccc21 -29.6%
COc1ccc(-n2c(=O)c(-c3cccs3)nc3cnc(Nc4cccc(OC)c4)nc32)cc1 6%
C=CCSc1nc2ccccc2n1C(=O)/C=C/c1cc(OC)c(OC)c(OC)c1 -18.1%
O=C(c1cccc(C(F)(F)F)c1)N1CCC(O)(CS(=O)(=O)Cc2ccccc2)CC1 -13.5%
O=C(COC(=O)c1cccc(S(=O)(=O)N2CCOCC2)c1)Nc1nc(-c2ccccc2Cl)cs1 -27.2%
CCCn1c(=O)c2[nH]c(C3CCCC3)nc2n(CCC)c1=O -6.79%
Cn1c(=O)n(CCC(=O)O)c2ccccc21 4.54%
CCc1cccc2c(C=C(C#N)C#N)cn(CC(=O)N3CCCC3)c12 10.2%
CN(C)c1ncc2nc(-c3cccs3)c(=O)n(CCc3ccccc3)c2n1 -3.61%
Cc1ccc(S(=O)(=O)CCc2nnc(NC(=O)COc3cccc(C)c3)s2)cc1 4.01%
COCC(=O)N1CCC2(CC1)CCN(C(=O)Nc1ccc(OC)cc1)CC2 2.51%

AC50, active:
C=CCN1CCc2c(cc(O)c(O)c2Br)[C@H](c2ccccc2)C1 12.6 µM
Cc1ccc2c(c1)nnn2C1CCN(CC(=O)N2c3ccccc3CC2C)CC1 (configuration not stated) 25.1 µM
O=[N+]([O-])c1cccc(/C=N\Nc2ccc3ccccc3n2)c1O 3.16 µM
COc1ccc2[nH]cc(CCNc3nc(-c4ccccc4OC)nc4ccccc34)c2c1 12.6 µM
CC(C)NCCCOc1ccc(Cl)cc1Br 0.178 µM
COc1cccc(-c2cncnc2N(C)Cc2ccco2)c1 12.6 µM
COc1ccc(CNC(=O)C2CC(c3cccc([N+](=O)[O-])c3)=NO2)cc1 (configuration not stated) 5.01 µM
CN1CCN([C@@H](c2ccccc2)c2ccc(Cl)cc2)CC1 2 µM
CCOc1cccc(OCCCNCCCOC)c1 11.2 µM
CN(C)c1ccc(-c2cc(-n3ccnc3)ncn2)cc1 7.94 µM
CC[N+](C)(CC)CCC[n+]1c(-c2ccccc2)c2cc(N)ccc2c2ccc(N)cc21 6.31 µM
NCCCCCc1nnc(SCc2ccc(Cl)cc2Cl)o1 1.41 µM
Cc1ccccc1CS(=O)(=O)Cc1ccc(C(=O)NCc2cccnc2)o1 10 µM
CS(=O)(=O)Nc1cccc(-c2nc(NCc3cccnc3)c3ccccc3n2)c1 20 µM
CCOc1c2ccc(C(=O)NCCCCc3ccccc3)cc2nn1CC 0.794 µM
O=C(c1ccncc1)N1CCC2(CC1)CCN(c1cccc(-c3ccccc3)c1)CC2 7.94 µM
Cc1cccc(NC(=O)CSc2nnc(-c3ccco3)c(-c3ccco3)n2)c1C 12.6 µM
C[C@@H](C(=O)Nc1ccc2ccccc2c1)[C@H]1C[C@]1(C)[C@H](NC(=O)Oc1ccc(F)cc1)c1ccccc1 2.51 µM
CN(C)CCCN1c2ccc(O)cc2Sc2ccc(Cl)cc21 0.126 µM
C[C@@H](C(=O)Nc1ccc2ccccc2c1)[C@H]1C[C@]1(C)[C@H](NS(=O)(=O)c1ccc(-c2ccccc2)cc1)c1ccccc1 2 µM
O=C(O)c1cccc(N2CCCC2=O)c1 0.251 µM
CCCC(C(=O)Nc1nccs1)c1ccccc1 (configuration not stated) 25.1 µM
O=C(CC1C(=O)N(c2ccc(Cl)cc2)C(=S)N1CCc1ccncc1)Nc1ccc(F)cc1 (configuration not stated) 2.24 µM
